Source: PubChem BioAssay (NCI)
Values joined by “and” are separate entries in the source; they are usually repeats but may differ in a detail not shown here. Identical values can stand only once. This is part of a sample that, as a whole, favours compounds with a hit. Of some 79,000 tested, about 15% had one in any assay. Cut-off read from the data, not from the text of the source: active = growth inhibition above about 70%; inactive = the rest.

Legend:
[1] = NCI Yeast Anticancer Drug Screen. Data for the rad50 strain (AID 155);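 note: 0% = growth of vehicle-only cultures of the same strain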; settings: S. cerevisiae rad50 strain growth inhibition, stronger effect = higher value; at 50.0 µM unless noted
How it was run: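 A DNA repair-deficient yeast mutant serves as the test organism; compound-induced growth inhibition is calculated against vehicle-treated cells.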

[2] = NCI Yeast Anticancer Drug Screen. Data for the mec2-1 strain (AID 157); settings: S. cerevisiae mec2-1 strain, stronger effect = higher value; at 50.0 µM unless noted
How it was run: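 mec2-1 yeast strain, carrying an alteration in DNA damage repair or cell cycle control, was exposed to compounds; growth inhibition was measured relative to vehicle-treated controls.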

[3] = NCI Yeast Anticancer Drug Screen. Data for the sgs1 mgt1 strain (AID 161);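 note: 0% = growth of cultures given vehicle only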; settings: S. cerevisiae sgs1 mgt1 strain, stronger effect = higher value; at 50.0 µM unless noted
How it was run: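 Compounds are added to genetically altered yeast, and growth is compared with cultures given vehicle alone to give percent inhibition.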

[4] = NCI Yeast Anticancer Drug Screen. Data for the cln2 rad14 strain (AID 165);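 note: 0% = growth equal to vehicle treated cultures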; settings: S. cerevisiae cln2 rad14 strain, stronger effect = higher value; at 50.0 µM unless noted
How it was run: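 Yeast carrying cln2 and rad14 alterations (cell cycle control and DNA damage repair) were exposed to compounds. Growth inhibition was measured against vehicle-treated controls.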

[5] = NCI Yeast Anticancer Drug Screen. Data for the bub3 strain (AID 167); settings: S. cerevisiae bub3 mutant strain, stronger effect = higher value; at 50.0 µM unless noted
How it was run: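 Inhibition values come from growth of compound-treated mutant yeast normalised to vehicle-treated controls.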

[6] = NCI Yeast Anticancer Drug Screen. Data for the mlh1 rad18 strain (AID 175); settings: S. cerevisiae mlh1 rad18 strain growth inhibition, stronger effect = higher value; at 50.0 µM unless noted
How it was run: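 Growth inhibition of the yeast strain was measured after compound exposure and expressed relative to vehicle-treated controls. The strain carries defined defects in DNA damage repair.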

Measured: growth inhibition

COc1ccc(O)c2c1C(=O)CCCC2=O
inactive: [1] 3.65% | [2] -0.75% | [3] 6.35% | [4] -4.6% | [5] 4.05% | [6] 0.7%

CC[N+](C)(CC)CCNC(=O)C(c1ccccc1)c1ccccc1
inactive: [1] 45.6% | [2] -1.45% | [3] 21.1% | [4] 0.5% | [5] 6.65% | [6] 16.2%

O=C(O)c1ccc(NCO)cc1
inactive: [1] 7.05% | [2] 5.15% | [3] -13.2% | [4] 33.7% | [5] 4.3% | [6] 7.85%

O=C(Cc1ccccc1)CC(CC(=O)Cc1ccccc1)c1ccccc1
inactive: [1] 31% | [2] -16.7% | [3] 6.6% | [4] 15.8% | [5] 3.7% | [6] -6.15%

O=S(=O)(O)c1cc(Nc2ccnc3ccccc23)c2c(S(=O)(=O)O)cc(S(=O)(=O)O)cc2c1
inactive: [1] 15.1% | [2] 24.3% | [3] 4.25% | [4] 12.2% | [5] 10.2% | [6] 19.8%

C=C1C(=O)C23CC1CCC2C12CO[C@H](O)[C@H]1C(C)(C)[C@H](OC(C)=O)C[C@H]2OC3=O (stereo partly specified)
inactive: [1] 4.75% | [2] 4.15% | [3] 1.8% | [4] 6.1% | [5] 0.85% | [6] -76.2%

CC1CCCN2C(=O)CN(c3ccccc3)CC(=O)N12 (stereo unspecified)
inactive: [1] 13.6% | [2] 2.45% | [3] -4.7% | [4] 14.9% | [5] 5.35% | [6] 1.95%

CNC(=O)OCc1cc(C)cc(C)c1-c1ccco1
inactive: [1] -4.95% | [2] -9.15% | [3] 28.4% | [4] 4% | [5] 10.3% | [6] 7.05%

COc1ccc2cc1Oc1ccc(cc1)C[C@H]1c3cc(c(OC)cc3CCN1C)Oc1c(OC)c(OC)cc3c1[C@H](C2)N(C)CC3
inactive: [1] 27.1% and 23.9% | [2] 12.3% and -23.1% | [3] -15.9% and 5.7% | [4] -26.3% and 4.5% | [5] -6.4% and 19.7% | [6] -31.4% and -38.9%

CCCCCCC(=O)C/C(CCC(=O)N(Cc1ccccc1)Cc1ccccc1)=N\Nc1ccc([N+](=O)[O-])cc1[N+](=O)[O-]
inactive: [1] 12.8% | [2] 16.1% | [3] -13.3% | [4] 27.4% | [5] -11.4% | [6] -20.5%

N#CC(C#N)=C1SC(=Nc2ccccc2)C(=Nc2ccccc2)N1c1ccccc1
inactive: [1] 11.6% | [2] 6.05% | [3] 19.2% | [4] 7.1% | [5] 21.6% | [6] 16.4%

C=CCSC[C@H](NC(=O)COc1ccccc1)C(=O)NC(C(=O)OCc1ccc([N+](=O)[O-])cc1)=C(C)C
inactive: [1] 45.8% | [2] 26.6% | [3] 24.6% | [4] 31.1% | [5] 39.4% | [6] 14.4%

OCCN(CCO)c1ncnc2c1sc(=S)n2-c1ccccc1
inactive: [1] -0.05% | [2] -32.3% | [3] 1.15% | [4] 7.9% | [5] -5.65% | [6] 7.5%

CCCn1/c(=N\N=O)sc2ccccc21
inactive: [1] -0.45% | [2] 2.9% | [3] -5.5% | [4] -29.6% | [5] -23.1% | [6] 7%

O=C(CSc1nnc(-c2ccc(N=Cc3ccc(Cl)cc3)cc2)o1)Nc1cccc([N+](=O)[O-])c1
inactive: [1] -1.95% | [2] -11.1% | [3] 3.85% | [4] 18.1% | [5] -40% | [6] 2.45%

COc1cc(C(=O)NO)ccc1O
inactive: [1] -0.15% | [2] -12.6% | [3] -15.1% | [4] -1.95% | [5] -6% | [6] -1.4%

O=c1c2ccccc2[nH]c(=S)n1C1CCCC1
inactive: [1] -7.85% | [2] -6.55% | [3] 15.1% | [4] -19.9% | [5] 39.4% | [6] -2.15%

COC(C)(/C(C)=N/O)c1ccc(-c2ccccc2)cc1 (stereo unspecified)
inactive: [1] 7.85% | [2] -7.95% | [3] 2.8% | [4] -0.65% | [5] 16.6% | [6] 19.7%

CCCOC(CCC(=O)NC(C)(C)C)CC(=O)NC(C)(C)C (stereo unspecified)
inactive: [1] 5.85% | [2] 5.45% | [3] 6.9% | [4] 4.15% | [5] 0.55% | [6] -9.9%

OC1(C2(O)CCCC2)CCCC1
inactive: [1] 14.1% | [2] 8.4% | [3] 22% | [4] 6.75% | [5] 18% | [6] 12.8%

CSc1cc(Cl)c(C(=O)Nc2ccccc2)cc1S(=O)(=O)n1cc[nH]c1=O
inactive: [1] 0.2% | [2] -10.6% | [3] -6.35% | [4] -8.95% | [5] -1.35% | [6] 8.05%

COC1OC(C)C(OC(=O)c2ccccc2)C(OC(=O)c2ccccc2)C1OC(=O)c1ccccc1 (stereo unspecified)
inactive: [1] 16.2% | [2] -3.45% | [3] 3.75% | [4] -23.6% | [5] 1.95% | [6] 12.7%

C/C(=N/O)c1ccncc1
inactive: [1] 1.15% | [2] -3% | [3] 1.65% | [4] 11.2% | [5] 16.1% | [6] -6.9%

COc1cc2cnc3c4cc(OC(C)C)c(OC)cc4ccc3c2cc1OC
inactive: [1] -10% | [2] -15.3% | [3] -20.1% | [4] 5.75% | [5] -5.3% | [6] -29.4%

C[Si](C)(CCl)N([Si](C)(C)CCl)[Si](C)(C)CCl
inactive: [1] 13.1% | [2] 8.55% | [3] 0.7% | [4] -19.7% | [5] -2.6% | [6] -10.1%

CCOC(=O)CC(C#N)(C#N)CC(=O)OCC
inactive: [1] 4.15% | [2] 21.3% | [3] 5.85% | [4] -0.1% | [5] 26.8% | [6] -0.55%

Cc1nccn1C(/C(=N/O)c1ccccc1)c1ccccc1 (stereo unspecified)
inactive: [1] -0.55% | [2] 10.4% | [3] -0.5% | [4] 13.7% | [5] 10.8% | [6] 3.2%

COc1cccc2cc3c(cc12)C(=O)C(C)=C(C)C3=O
inactive: [1] -1.65% | [2] -3.6% | [3] -3.45% | [4] -9.25% | [5] 6.8% | [6] 2.55%

CS1(C)=Nc2c([N+](=O)[O-])cc([N+](=O)[O-])cc2S(=O)(=O)N=1
inactive: [1] -9.9% | [2] -12.1% | [3] -1.3% | [4] -15.9% | [5] -5% | [6] 6.55%

CCSC1C(O)C(CO)OC1n1cnc2c(=S)nc[nH]c21 (stereo unspecified)
inactive: [1] -3.65% | [2] -28.7% | [3] -2% | [4] 2.6% | [5] 5% | [6] 0.2%

CC(C)(C)OC(=O)COc1ccc(NC(=O)COc2ccc(Cl)c(Cl)c2)cc1
inactive: [1] -17.4% | [2] -22.2% | [3] -10.2% | [4] -28.8% | [5] -1.8% | [6] -8.6%

CCCCOC(=O)c1ccccc1C(=O)Nc1ccccc1
inactive: [1] 7.6% | [2] 12.6% | [3] 2% | [4] 2.1% | [5] 4.4% | [6] -19.7%

COC(=O)NC1C(OC(C)=O)C(OC(C)=O)C(COC(C)=O)OC1n1ccc(NC(C)=O)nc1=O (stereo unspecified)
inactive: [1] 8.65% | [2] 1.4% | [3] 5.9% | [4] 18.6% | [5] 0.15% | [6] 5.1%

O=C(O)C1=Cc2ccccc2OC1
inactive: [1] 2.7% | [2] -19.9% | [3] -5.55% | [4] -27.2% | [5] -28.6% | [6] -4.7%

O=C1NCC2(CCN(CCCC3(c4ccc(F)cc4)OCCO3)CC2)N1c1ccccc1
inactive: [1] -14.1% | [2] -0.05% | [3] -1.55% | [4] 1.4% | [5] 6.4% | [6] 1.55%

O=C(NCN1CCOCC1)NC(=O)NCN1CCOCC1
inactive: [1] -10.6% | [2] 7.4% | [3] -7.6% | [4] -3.9% | [5] 12.2% | [6] -3.95%

Clc1ccc(C(=Nc2ccccc2)C(Nc2ccccc2)c2ccc(Cl)cc2)cc1 (stereo unspecified)
inactive: [1] 4.75% | [2] -5.15% | [3] 17.8% | [4] 8.75% | [5] 3.8% | [6] 19.4%

N#CC(C(=O)/C(=N/Nc1nc(=S)[nH]n1N)C(C#N)c1ccccc1)c1ccccc1 (stereo unspecified)
inactive: [1] -23.8% | [2] -1.45% | [3] -30.8% | [4] 14.8% | [5] -19.1% | [6] -10.2%

CS(=O)(=O)c1cccc(C(=O)O)c1
inactive: [1] 12.4% | [2] 7.65% | [3] 4.05% | [4] -16.1% | [5] 1.35% | [6] -18%

C/C(CCC(CC(=O)O)C(C)C)=N\NC(N)=O (stereo unspecified)
inactive: [1] -5.85% | [2] 1.8% | [3] -6.65% | [4] -35.9% | [5] -27.4% | [6] 4.65%

O=C1OC2(CCCCC2)OC1c1ccccc1 (stereo unspecified)
inactive: [1] 23.4% | [2] 4.2% | [3] 11.9% | [4] 10.5% | [5] 16.2% | [6] 33.5%
